# Bioassay records from PubChem.
# This is a sample that favours compounds with a hit; in the whole collection about 9.6% have one here.
# DAT uptake mod: changed human dopamine transporter uptake under cocaine IC80. Q01959. LLC-PK1 hDAT cells, [14C]-dopamine uptake with cocaine IC80; actives deviate in either direction. B-score at 10 µM. 110,000 tested, 1.3% active;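 active = Z score or B-score, a plate-position-corrected score, falls beyond the plate's 99.7% confidence bounds, in either direction; inactive = both scores lie inside the 99.7% bounds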;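 note: scored against the spread of the other compound wells on the same plate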
# Cav32 inh: blocks human Cav3.2 T-type calcium channel. O95180. Cav3.2-expressing cells, Fluo-4 calcium fluorescence FDSS; hits give low values. B-score at 10 µM. 100,000 tested, 4% active. AID 449739;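 active = single-dose well whose peak fluorescence ratio is a statistical outlier from its plate by either plate-standardised score or position-corrected B-score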
# PostGolgi ctrl: inhibits growth of the yeast control strain. AID 738. 98,000 tested, 5% active. efflux-deficient yeast background strain, growth absorbance A615, 16 h. inhibition, % at 10 µM
# PostGolgi yeast: growth inhibition of a yeast mutant, post-Golgi transport screen; inhibition, % at 10 µM; AID 739; 98,000 tested, 0.9% active; post-Golgi transport phenotypic cell assay;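 note: yeast cells grown in 1536-well plates; yeast grown about 18 h at 30C before absorbance read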
# PLAP act: human PLAP activation | purified PLAP enzyme, luminescent substrate read-out; hits give high values | activation fold at 20 µM | 96,000 tested, 1.2% active | AID 696; in the data active = activation fold above about 2
# The depositor's hits bear a star; · = not tested or not shown. Cut-off read from the data, not from the text of the source, unless noted: active = inhibition above about 30%; inactive = the rest.
SMILES,DAT uptake mod,Cav32 inh,PostGolgi ctrl,PostGolgi yeast,PLAP act
O=c1[nH]c(SCc2ccc(Cl)cc2)nc2c1CCC2,0.026,-0.62,17,1,1.1
O=C(CCC1(C(=O)O)CCC(=O)NC1)NCc1ccccc1 (stereo not given),-1.1,0.61,8,1,1
CC(C)Oc1ccc(NC(=O)c2ccncc2)cc1,-0.37,0.38,-1,0,0.9
C=CCNc1oc(-c2cccs2)nc1C#N,-0.2,0.68,7,0,0.9
N=c1c2c(-c3ccccc3)c(-c3ccccc3)n(Cc3ccccc3)c2ncn1CCO,0.86,-5.2*,18,23,1.4
O=C(c1ccccc1)N1CCN2C(=O)c3ccccc3C12c1ccc(Cl)cc1 (stereo not given),0.16,-8.4*,10,-5,1.4
Cc1ccc(CNc2cc(-c3nn4c(C)nnc4s3)ccc2C)s1,-0.52,-2.1,32*,8,0.8
CCOC(=O)C1CCCc2c1[nH]c1c(C(N)=O)cccc21 (stereo not given),-0.2,-0.58,34*,7,1.6
CCOc1ccc(Br)cc1C1C(C(=O)OC)=C(N)Oc2cc(N(C)C)ccc21 (stereo not given),-0.34,-2.6,31*,1,1.4
OC(CNCc1ccco1)Cn1c2ccc(Br)cc2c2cc(Br)ccc21 (stereo not given),-0.028,-0.32,99*,106*,1.1
CCOCCCNc1nc2ccccc2[nH]1,-0.87,0.0061,1,5,0.8
CCOC(=O)c1c(NC(=S)NC(=O)c2ccc(Cn3cc(Cl)cn3)o2)sc2c1CCCCC2,-0.82,0.55,-1,-1,0.9
Cc1cc(Cl)ccc1OC(C)C(=O)N1CCCN(C(=O)C(C)Oc2ccc(Cl)cc2C)CC1 (stereo not given),0.78,-5.4*,44*,9,1.4
COc1ccccc1-c1cc(C(=O)NCc2ccco2)no1,-1.9,-0.6,14,14,0.9
CC(c1ccco1)N(C(=O)CSc1ccc(Br)cc1)c1ccccn1 (stereo not given),-0.055,-4.5*,13,-3,1.4
CCCC(=O)Nc1ccc2c(c1)nc(CN1CCN(C(C)=O)CC1)n2C,-0.82,-0.57,31*,4,1
COCCn1cc(C(=S)N2CCOCC2)c2ccccc21,-0.025,1.3,-8,4,1
Cc1ccc(-c2cc(-c3cccc(F)c3)n[nH]2)c(O)c1,0.16,0.017,43*,-7,1.5
O=c1c2cccc3c2c(nn1CN1CCOCC1)-c1ccccc1-3,-0.14,1.3,2,41*,1.1
CCC(C)C(=O)Nc1nc(C)c(-c2csc(Nc3ccccc3OC)n2)s1 (stereo not given),1.4,-0.74,4,-4,0.9
CCC(=O)N1CCc2cc(Br)cc(S(=O)(=O)N3CCCCCC3)c21,-0.0079,-0.87,36*,8,·
COc1ccc(C2C=C(c3ccc(Br)s3)Nc3ncnn32)cc1OC (stereo not given),-0.052,-8.7*,35*,2,1.2
C=CCn1c(N2C(=O)CC(Cc3ccccc3)C2=O)nc2ccccc21 (stereo not given),-0.22,-2.2,12,0,2.5*
CCOc1ccc(-n2c(C)nc3c(cnn3-c3ccc(Cl)cc3)c2=O)cc1,-0.51,-2.2,14,10,0.7
O=c1cc(-c2ccccc2)nc2nc(SCc3ccccc3)[nH]n12,1.6,-4.6*,15,-3,0.9
SMILES,DAT uptake mod,Cav32 inh,PostGolgi ctrl,PostGolgi yeast,PLAP act
O=C(NCc1ccc2c(c1)OCO2)C1CC(c2ccc(Cl)cc2)=NO1 (stereo not given),-0.89,-5.6*,15,2,0.9
Cn1cc([N+](=O)[O-])c(C(=O)Nc2ccc(Br)cn2)n1,-0.61,0.048,4,2,0.8
C=C1CCN(c2ccc(C(=O)NCCC)cc2[N+](=O)[O-])CC1,0.24,0.27,·,·,·
CCOc1ccc(-c2nnc(SCc3nc4ccccc4[nH]3)n2N)cc1,0.72,0.14,7,-2,2.4*
COc1cc(OC)c(OC)cc1CNCCNC(=O)c1nonc1N,-0.048,0.32,-3,3,1
CC(C)c1ccc(/C=C/C(=O)NC2=NCCS2)cc1,·,·,33*,3,1
Cc1cc(/C=N/n2cnnc2)c(C)n1-c1cc(Cl)ccc1Cl,-0.6,-1.1,10,-3,1.5
O=C(Nc1cc(Cl)cc(Cl)c1)c1cccc(OC(F)F)c1,-0.1,-0.16,33*,59*,0.4
O=C(NC1CCCCC1)N1CCN(CCc2ccccc2)CC1,-0.28,0.74,6,10,1.1
C/C=C(\CS(=O)(=O)c1ccccc1)S(=O)(=O)c1ccccc1,-0.73,1.4,5,-1,1.3
Cc1cc(C)c(NC(=O)c2ccc(CN3CCc4ccccc4C3)cc2)c(C)c1,1.8,-4.3*,13,1,2.3*
CCN(CC)S(=O)(=O)c1ccc2oc(C(=O)NCC3COc4ccccc4O3)c(C)c2c1 (stereo not given),1.7,·,35*,-10,1.4
Cn1c(=O)c2[nH]c(CNCc3ccccc3Cl)nc2n(C)c1=O,0.087,1.4,-6,-3,2.9*
Cc1cc(C)cc(C(=O)N2CC(C)OC(C)C2)c1 (stereo not given),1.3,0.64,-1,5,1
CCc1ccccc1NC(=S)NCc1ccc2c(c1)OCO2,-0.38,0.035,-5,-2,0.9
O=[N+]([O-])c1cc(S(=O)(=O)Nc2ccccc2)ccc1-n1nnc2ccccc21,-0.96,-6.3*,16,-5,1.1
O=C(Nc1ccc(SC(F)F)cc1)c1ccc2nccnc2c1,-0.58,0.035,31*,-2,0.9
O=C(CSc1ncn[nH]1)Nc1c(F)cc(F)cc1Br,·,·,0,-1,2.1*
CSc1oc(-c2ccco2)nc1S(=O)(=O)c1ccc(Br)cc1,-0.45,-1.8,17,1,1
COc1cc(S(=O)(=O)N2CCC(c3nc4ccccc4s3)CC2)ccc1S(=O)(=O)NC1CCCC1,-0.32,0.79,·,·,·
COc1cccc(C(=O)Nc2cccc(SC)c2)c1,-0.11,-1.3,30*,13,0.7
Cc1cc(C)n(C(=O)c2cccc(S(=O)(=O)N3CCOCC3)c2)n1,-8.3*,·,1,5,1
C/C(=N\OCC(=O)N/N=C/c1ccccc1O)c1cccs1,-0.21,-4.3*,0,3,1.7
Cc1c(NC(=O)c2ccc(F)c(S(=O)(=O)N3CCOCC3)c2)c(=O)n(-c2ccccc2)n1C,0.01,0.79,7,1,0.8
COc1cccc(OC)c1-c1nn2c(-c3ccccc3Cl)nnc2s1,0.073,-3.2,38*,-3,1.2
SMILES,DAT uptake mod,Cav32 inh,PostGolgi ctrl,PostGolgi yeast,PLAP act
CC[n+]1c(/C=C/C=C/N(C(C)=O)c2ccccc2)sc2ccccc21,-0.21,-4.6*,-4,1,0.5
C=CCSc1nnc(-c2sc(-c3ccccc3)nc2C)n1C,1.9,-0.012,10,6,1.2
O=C(NCc1ccc(F)cc1)c1cc(S(=O)(=O)N2CCOCC2)ccc1F,0.018,-5.2*,5,1,1.4
Cc1cc(Cl)ccc1Oc1nc(-c2ccc(F)cc2)ccc1C#N,2.3,-1.2,2,0,1
CCc1cc2c(=O)c(-c3nc4ccccc4n3C)c(C)oc2c(CN(CC)CC)c1O,0.058,0.75,35*,4,1
COc1ccc(N2C(=O)CS/C2=C\[N+](=O)[O-])cc1,-0.29,-0.05,-2,6,0.9
